Our source for the inhibition values is PubChem BioAssay.

A number with no mark means an inactive call. Calls of active or inactive are those of the source. Unless noted, no stated cut-off is given here; in the data, active means inhibition above about 33%; inactive means the rest. Bridge positions count the residues as written; N and C are the ends. Square brackets hold non-standard residues; d marks the D form. Peptide text beside a SMILES is read from it.

The target in assay [1] is Nuclear receptor coactivator 3 (Homo sapiens) (UniProt Q9Y6Q9). The experiment in a line: SRC3 coactivator transcriptional activity inhibitors, confirmation, cell-based, luminescence, quadruplicate (AID 588792;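 active means mean inhibition over 43.08%, the solvent-only control mean plus 3 SD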;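 further: 0% = DMSO treated cells and 100% = gossypol at 36 µM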). As to conditions: HEK293 GAL4-SRC3 luciferase reporter, at 3.6 µM, stronger effect = higher value.
The subject of assay [2] is transactivating tegument protein VP16 (Human herpesvirus 1), Gal4-VP16 luciferase reporter. The assay is described as follows: VP16 transactivation inhibitors, counter-screen for SRC3 inhibitor project, cell-based, luminescence, high throughput (AID 588794; in the data active means inhibition above about 30%). The note with it: mammalian cells, VP16-driven luciferase reporter luminescence; at 3.6 µM; stronger effect = higher value. On the technique in general: The purpose of a counterscreen is to sort out artefacts and off-target activity.

Assay [3] deals with Nuclear receptor coactivator 1 (Homo sapiens) (UniProt Q15788). The assay is described as follows: SRC1 coactivator transcriptional activity inhibitors, confirmation, cell-based, luminescence, quadruplicate (AID 588820;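 active means mean inhibition above 46.68%, the untreated control wells mean plus 3 SD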;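 further: 0% = DMSO wells and 100% = gossypol 36 µM treated wells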). The note with it: HEK293 GAL4-SRC1 luciferase reporter, at 3.6 µM, stronger effect = higher value. A general note: In a reporter assay the amount or activity of a reporter protein is the signal.
Nuclear receptor coactivator 1 (Homo sapiens), sequence (Q15788 whole entry, looked up, the tested form may be a part): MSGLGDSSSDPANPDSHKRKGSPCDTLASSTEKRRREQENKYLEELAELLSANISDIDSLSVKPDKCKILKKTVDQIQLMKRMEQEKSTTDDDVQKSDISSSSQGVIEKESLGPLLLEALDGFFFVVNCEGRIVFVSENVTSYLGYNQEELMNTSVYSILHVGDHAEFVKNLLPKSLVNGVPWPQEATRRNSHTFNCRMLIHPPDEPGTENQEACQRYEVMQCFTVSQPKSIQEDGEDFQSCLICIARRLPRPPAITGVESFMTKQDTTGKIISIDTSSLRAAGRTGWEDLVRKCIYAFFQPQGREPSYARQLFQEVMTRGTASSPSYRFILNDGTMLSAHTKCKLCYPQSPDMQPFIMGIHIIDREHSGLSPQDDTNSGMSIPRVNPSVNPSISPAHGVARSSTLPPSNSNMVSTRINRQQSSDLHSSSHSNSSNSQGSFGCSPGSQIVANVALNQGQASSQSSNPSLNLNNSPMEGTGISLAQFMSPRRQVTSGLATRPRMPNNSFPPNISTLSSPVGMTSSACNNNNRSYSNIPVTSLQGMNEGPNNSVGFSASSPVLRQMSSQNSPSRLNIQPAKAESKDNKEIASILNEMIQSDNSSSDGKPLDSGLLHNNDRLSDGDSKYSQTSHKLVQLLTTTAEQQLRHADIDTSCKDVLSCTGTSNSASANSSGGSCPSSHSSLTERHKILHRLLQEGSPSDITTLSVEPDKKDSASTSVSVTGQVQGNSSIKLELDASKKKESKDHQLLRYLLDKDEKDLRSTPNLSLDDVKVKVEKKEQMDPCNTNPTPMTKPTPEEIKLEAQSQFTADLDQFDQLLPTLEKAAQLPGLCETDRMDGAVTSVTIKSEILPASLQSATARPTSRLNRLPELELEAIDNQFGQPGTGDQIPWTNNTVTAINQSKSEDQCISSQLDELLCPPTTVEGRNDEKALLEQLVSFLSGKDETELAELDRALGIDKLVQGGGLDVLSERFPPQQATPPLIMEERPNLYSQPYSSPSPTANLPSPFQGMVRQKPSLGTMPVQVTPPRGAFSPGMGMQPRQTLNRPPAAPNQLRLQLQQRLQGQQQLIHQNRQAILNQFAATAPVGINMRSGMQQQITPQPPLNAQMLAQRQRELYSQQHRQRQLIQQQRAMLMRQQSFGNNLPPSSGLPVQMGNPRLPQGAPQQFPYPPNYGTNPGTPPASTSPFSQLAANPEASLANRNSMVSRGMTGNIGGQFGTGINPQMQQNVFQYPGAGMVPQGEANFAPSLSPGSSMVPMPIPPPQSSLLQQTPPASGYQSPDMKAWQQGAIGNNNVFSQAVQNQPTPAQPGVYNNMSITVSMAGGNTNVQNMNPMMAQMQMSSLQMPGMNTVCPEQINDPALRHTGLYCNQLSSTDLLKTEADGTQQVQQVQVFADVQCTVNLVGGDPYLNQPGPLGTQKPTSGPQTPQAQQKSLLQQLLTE

Assay [4] is described as follows: VP16 transactivation inhibitors, counter-screen for SRC1 inhibitor project, cell-based, luminescence, high throughput (AID 588824; in the data active means inhibition above about 25%). The note with it: cell-based VP16 transactivation luciferase luminescence; at 3.6 µM; stronger effect = higher value.
Assay [5] in a line: StAR promoter reporter inhibitors, counter-screen for LRH-1 inverse agonist project, cell-based, luminescence, high throughput (AID 651611; in the data active means inhibition above about 28%). As to conditions: StAR promoter luciferase reporter counterscreen, at 3.6 µM, stronger effect = higher value.
The target in assay [6] is Nuclear receptor subfamily 5 group A member 2 (Homo sapiens) (UniProt O00482). The experiment in a line: LRH-1 (NR5A2) inverse agonists, retest, confirmation, cell-based, luminescence (AID 651613; in the data active means inhibition above about 42%;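 further: HEK293T cells co-transfected with LRH-1 and StAR promoter luciferase reporter; 0% = vehicle wells and 100% = parental cells lacking receptor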). The note with it: cell-based LRH-1 luciferase reporter, inverse agonism; at 3.6 µM; stronger effect = higher value.
Nuclear receptor subfamily 5 group A member 2 (Homo sapiens), sequence (O00482 whole entry, looked up): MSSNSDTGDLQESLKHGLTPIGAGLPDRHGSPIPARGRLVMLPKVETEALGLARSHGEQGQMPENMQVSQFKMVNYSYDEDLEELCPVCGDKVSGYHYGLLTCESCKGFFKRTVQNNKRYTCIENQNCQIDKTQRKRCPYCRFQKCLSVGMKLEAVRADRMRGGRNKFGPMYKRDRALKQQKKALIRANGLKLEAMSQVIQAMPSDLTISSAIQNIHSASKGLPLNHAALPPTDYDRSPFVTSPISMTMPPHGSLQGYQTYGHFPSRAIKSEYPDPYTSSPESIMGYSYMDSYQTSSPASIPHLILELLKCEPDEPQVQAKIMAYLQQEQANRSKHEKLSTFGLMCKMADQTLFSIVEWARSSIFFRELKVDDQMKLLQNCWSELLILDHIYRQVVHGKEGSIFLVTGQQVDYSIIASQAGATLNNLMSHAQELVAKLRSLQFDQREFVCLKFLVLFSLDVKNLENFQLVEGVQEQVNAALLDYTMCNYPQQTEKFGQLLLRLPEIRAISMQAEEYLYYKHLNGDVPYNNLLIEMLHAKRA
Assay [7] has as its target Steroidogenic factor 1 (Homo sapiens) (UniProt Q13285). The assay is described as follows: SF1 (NR5A1) inverse agonists, counter-screen for LRH-1 inverse agonist project, cell-based, luminescence, high throughput (AID 651614; in the data active means inhibition above about 44%;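 further: cells cotransfected with StAR promoter reporter and SF1 expression vector; 0% = vehicle on cells with receptor and 100% = vehicle on cells lacking receptor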). The note with it: cell-based SF1 luciferase reporter, at 3.6 µM, stronger effect = higher value.
A short description of assay [8]: VP16 transactivation reporter inhibitors, counter-screen for LRH-1 inverse agonist project, cell-based, luminescence, high throughput (AID 651615). The note with it: Gal4-VP16 luciferase reporter cells, at 3.6 µM, stronger effect = higher value.
For assay [9], the system named is transactivating tegument protein VP16 (Human herpesvirus 1). The assay is described as follows: VP16 transactivation reporter inhibitors, counter-screen for SRC2 inhibitor project, cell-based, luminescence, single concentration (AID 652007; in the data active means inhibition above about 36%). The note with it: cell-based VP16 transactivation luciferase reporter, at 8.9 µM, stronger effect = higher value.
Assay [10] addresses Nuclear receptor coactivator 2 (Homo sapiens) (UniProt Q15596). The experiment in a line: SRC2 coactivator transcriptional activity inhibitors, confirmation, cell-based, luminescence, HEK293, triplicate (AID 652008;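 active means mean inhibition above 46.5%, the solvent-only control mean plus 3 SD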;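 further: 0% = DMSO-treated cells and 100% = Gossypol at 36 µM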). As to conditions: HEK293 GAL4-SRC2 luciferase reporter, at 8.9 µM, stronger effect = higher value.

Steroidogenic factor 1 (Homo sapiens), sequence (Q13285 whole entry, looked up, the tested form may be a part): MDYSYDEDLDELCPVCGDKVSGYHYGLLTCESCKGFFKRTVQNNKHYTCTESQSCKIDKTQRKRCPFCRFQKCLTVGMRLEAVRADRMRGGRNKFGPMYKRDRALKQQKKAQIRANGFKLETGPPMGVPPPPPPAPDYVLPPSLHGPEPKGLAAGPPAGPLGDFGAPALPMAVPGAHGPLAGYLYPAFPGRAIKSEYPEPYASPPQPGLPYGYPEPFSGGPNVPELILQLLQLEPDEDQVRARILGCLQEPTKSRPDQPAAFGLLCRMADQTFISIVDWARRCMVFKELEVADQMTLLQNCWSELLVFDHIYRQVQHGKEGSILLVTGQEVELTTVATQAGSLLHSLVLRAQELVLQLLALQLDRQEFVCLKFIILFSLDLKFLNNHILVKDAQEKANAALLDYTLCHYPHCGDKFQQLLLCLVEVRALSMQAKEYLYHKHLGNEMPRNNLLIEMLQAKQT
Nuclear receptor coactivator 2 (Homo sapiens), sequence (Q15596 whole entry, looked up, the tested form may be a part): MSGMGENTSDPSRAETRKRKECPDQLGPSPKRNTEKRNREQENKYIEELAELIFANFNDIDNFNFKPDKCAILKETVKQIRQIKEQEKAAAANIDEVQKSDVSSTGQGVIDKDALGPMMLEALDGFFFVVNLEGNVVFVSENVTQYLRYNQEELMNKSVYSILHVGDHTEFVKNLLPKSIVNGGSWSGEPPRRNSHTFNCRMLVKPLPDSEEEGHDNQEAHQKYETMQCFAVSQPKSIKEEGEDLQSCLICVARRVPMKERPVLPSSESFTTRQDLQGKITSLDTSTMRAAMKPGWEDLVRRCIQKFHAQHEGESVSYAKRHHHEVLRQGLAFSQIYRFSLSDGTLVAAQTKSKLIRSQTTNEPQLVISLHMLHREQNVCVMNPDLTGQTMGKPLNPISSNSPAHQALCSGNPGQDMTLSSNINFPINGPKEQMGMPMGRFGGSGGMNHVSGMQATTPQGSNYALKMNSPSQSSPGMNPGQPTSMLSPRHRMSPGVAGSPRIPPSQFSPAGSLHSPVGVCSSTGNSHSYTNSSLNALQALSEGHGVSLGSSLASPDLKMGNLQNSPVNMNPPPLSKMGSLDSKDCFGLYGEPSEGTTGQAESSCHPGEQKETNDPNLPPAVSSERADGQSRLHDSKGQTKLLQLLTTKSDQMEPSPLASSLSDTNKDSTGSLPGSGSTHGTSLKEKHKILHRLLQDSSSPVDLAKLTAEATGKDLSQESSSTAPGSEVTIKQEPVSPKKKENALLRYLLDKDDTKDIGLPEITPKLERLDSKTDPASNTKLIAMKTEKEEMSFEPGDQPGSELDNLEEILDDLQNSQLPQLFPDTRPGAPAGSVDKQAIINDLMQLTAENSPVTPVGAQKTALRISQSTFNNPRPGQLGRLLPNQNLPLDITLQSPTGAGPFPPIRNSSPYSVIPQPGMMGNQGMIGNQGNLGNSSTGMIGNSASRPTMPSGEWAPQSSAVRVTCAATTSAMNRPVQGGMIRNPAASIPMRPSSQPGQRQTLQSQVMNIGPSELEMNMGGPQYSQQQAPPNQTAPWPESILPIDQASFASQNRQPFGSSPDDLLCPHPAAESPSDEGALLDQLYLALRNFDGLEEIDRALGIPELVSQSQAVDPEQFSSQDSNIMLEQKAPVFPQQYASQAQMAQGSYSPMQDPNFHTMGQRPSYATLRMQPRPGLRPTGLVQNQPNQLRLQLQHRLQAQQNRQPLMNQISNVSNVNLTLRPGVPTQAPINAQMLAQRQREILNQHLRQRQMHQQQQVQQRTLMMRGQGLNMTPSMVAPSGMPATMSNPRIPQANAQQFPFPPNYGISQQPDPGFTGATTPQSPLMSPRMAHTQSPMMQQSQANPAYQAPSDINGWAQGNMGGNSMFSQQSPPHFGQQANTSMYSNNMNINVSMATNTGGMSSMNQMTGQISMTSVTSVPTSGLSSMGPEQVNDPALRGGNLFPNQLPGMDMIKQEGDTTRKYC

One may read the inhibition as the relative decrease from the control value, in per cent. Take `CC1CC(C)C(=O)C(C(CC2CC(=O)NC(=O)C2)OC(=O)CC(=O)c2ccccc2)C1` (stereo not given): the inhibition in assay [1] is 93.1% (active); in assay [2], 88.9% (active); in assay [3], 81.3% (active); in assay [4], 87.8% (active); in assay [5] it was 91.6% (active); in [6] it was 108% (active). In addition, the inhibition in [7] is 96.9% (active); in [8], 91.7% (active); in assay [9], 37.2% (active); in assay [10], 52.5% (active).

Take `Cc1cc(C(=O)CSc2ccc(F)cc2)cc(C)c1OC(=S)N(C)C`: the inhibition was 41.6% in [1]; 43.6% (active) in [2]; 2.12% in assay [3]; -8.86% in assay [4]; -28.6% in assay [5]; -65.3% in [6]. Besides, the inhibition was -23.4% in assay [7], -17.3% in [8], 22.6% in assay [9] and 65.7% (active) in [10].

As for `CC(=O)Nc1ccc(SCC(=O)c2cc(C)n(-c3ccccc3F)c2C)cc1`, the inhibition in [1] is 41%; in [2], 9.76%; in [3], -10.3%; in assay [4], -5.83%; in assay [5] it was -29.9%; in [6], -14.4%. In addition, the inhibition was -11.8% in [7], -26% in [8], -6.67% in assay [9] and 38% in assay [10].

On to `CCN1/C(=C/c2sc(-c3ccccc3C)c[n+]2C)Sc2ccccc21`, for which the inhibition in assay [1] was 76.8% (active); in assay [2], 86% (active); in assay [3], 61.9% (active); in assay [4] it was 82.8% (active); in assay [5], 74.7% (active); in [6], 105% (active). The inhibition in assay [7] was 94.7% (active); in [8], 89.2% (active); in assay [9], 44.1% (active); in [10], 34.1%.

Consider `Nc1nc(F)nc2c1ncn2[C@@H]1O[C@H](CO)[C@@H](O)[C@H]1O`, for which the inhibition in assay [1] was 98% (active); in assay [2], 93.4% (active); in [3], 82.7% (active); in [4] it was 94.4% (active); in assay [5], 94.5% (active); in assay [6], 108% (active). The inhibition is 96.2% (active) in assay [7], 98.7% (active) in assay [8], 76.6% (active) in assay [9] and 77.6% (active) in assay [10].

Turning to `O=C(COC(=O)c1ccc[nH]c1=O)Nc1ccc(N2CCCCC2)cc1`, the inhibition in assay [1] was 54.4% (active); in [2], 20.8%; in [3], 42.2%; in assay [4], 5.72%; in [5], 42.1% (active); in assay [6] it was 55% (active). For the same molecule, the inhibition was 41% in assay [7], 6.65% in assay [8], 45.1% (active) in assay [9] and 90.5% (active) in assay [10].

Turning to `Cc1nn(-c2ccccc2Cl)c(Cl)c1/C=N/Nc1nc2ccccc2s1`, the inhibition was 64.1% (active) in [1]; 73.5% (active) in [2]; 48.1% (active) in assay [3]; 57.4% (active) in assay [4]; 82.7% (active) in assay [5]; 21.8% in assay [6]. Further, the inhibition is 73.5% (active) in assay [7], 58.5% (active) in [8], 82.7% (active) in assay [9] and 91.7% (active) in assay [10].

On to `CC(C)(C)c1ccc(-c2noc(CCC(N)=O)n2)cc1`, for which the inhibition in [1] is 65.2% (active); in assay [2], 51.9% (active); in assay [3], 59.7% (active); in assay [4], 56.7% (active); in assay [5], 58.9% (active); in [6], 70% (active). In addition, the inhibition is 60.8% (active) in [7], 58.4% (active) in assay [8], 83.6% (active) in assay [9] and 94.2% (active) in [10].

As to `COC(=O)c1ccc2nc(Nc3nc4c(F)cc(F)cc4s3)sc2c1`, the inhibition is 23.9% in [1]; 40.6% (active) in [2]; -34.6% in assay [3]; 36.7% (active) in assay [4]; 28.2% (active) in [5]; -92.1% in [6]. For the same molecule, the inhibition in assay [7] is 25.5%; in assay [8], -29.2%; in assay [9], -2.64%; in assay [10] it was 61.1% (active).

Take `COc1cc(OC)cc(-c2cc3nc(C)c(CCC(=O)O)c(C)n3n2)c1`: the inhibition in [1] was 66.4% (active); in [2] it was 69.9% (active); in assay [3], 55.8% (active); in [4] it was 64.1% (active); in assay [5] it was 64.9% (active); in assay [6] it was 76.4% (active). Also, the inhibition is 71% (active) in assay [7], 69% (active) in [8], 89.9% (active) in assay [9] and 93.3% (active) in assay [10].

As to `CCCc1ccc(-c2ccc(/C=C/C(=O)O)cc2)nc1`, the inhibition in assay [1] is 76% (active); in assay [2], 71.9% (active); in assay [3], 70.6% (active); in assay [4], 67.7% (active); in assay [5] it was 77.9% (active); in [6], 85.6% (active). In addition, the inhibition in assay [7] is 76.9% (active); in assay [8], 68.6% (active); in [9], 85.7% (active); in assay [10], 94.6% (active).

With `CC1CC(C)C(=NNC(N)=O)C(C(O)CC2CCC(=O)NC2=O)C1` (stereo not given), the inhibition was 9.15% in assay [1]; 11.3% in assay [2]; 33.6% in [3]; 7.8% in [4]; 63.1% (active) in assay [5]; 76.7% (active) in [6]. Moreover, the inhibition is 75.8% (active) in [7], 30% in assay [8], 8% in [9] and -0.31% in [10].

For `COC1=CC(=O)c2nc(Cl)ccc2C1=O`, the inhibition in [1] was 67.8% (active); in [2], 55.1% (active); in assay [3], -9.24%; in [4], 60.7% (active); in assay [5], 56.2% (active); in [6], 65.1% (active). Besides, the inhibition was 70% (active) in assay [7], 72.2% (active) in assay [8], 24.5% in [9] and 89.5% (active) in assay [10].

For `CC[C@H](C)[C@@H]1NC(=O)[C@@H](CC(C)C)NC(=O)[C@H](C(C)C)NC(=O)[C@H]2CSSC[C@H](NC1=O)C(=O)N2` (cyclo(C[dC]V[dL]I); disulfide 1-2), the inhibition in [1] is 99.9% (active); in [2] it was 98.3% (active); in assay [3], 99.6% (active); in assay [4], 98% (active); in assay [5], 96% (active); in [6], 109% (active). The inhibition in assay [7] was 97.7% (active); in [8], 97.5% (active); in assay [9], 98.3% (active); in assay [10], 99.6% (active).
